Experimental data reported in the supplement of paper PMC10646978.
± gives the standard deviation.

What was measured:
Details in all cases: modulator concentration 10 µM
[1] = system: RAW-Dual (murine macrophage reporter line); experiment: NF-kB reporter (SEAP) activity fold change vs agonist alone; higher = enhanced NF-kB activity
In short: (§1)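 Overnight stimulation with a PRR agonist followed pre-incubation for 1 hour at 37 °C with compound at 10 μM final. This was done in RAW-Dual murine macrophage reporter cells seeded at 50 000 per well in 384-well plates. NF-κB (SEAP, QUANTI-Blue absorbance at 620 nm) and IRF (Lucia luciferase, QUANTI-Luc luminescence) were read from the supernatant. Each reporter's fold change relative to the mean agonist-only control on the same plate was averaged over replicate plates.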

[2] = system: RAW-Dual (murine macrophage reporter line); experiment: IRF reporter (Lucia luciferase) activity fold change vs agonist alone; higher = enhanced IRF activity
In short: as §1

[3] = system: RAW-Dual (murine macrophage reporter line); experiment: viability score (confluency relative to resting cells, overnight) (fraction); higher = more viable, active = viable (0.7 or more)
In short: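 Two confluency masks, generated with IncuCyte software over all imaged wells, were applied to IncuCyte images of RAW-Dual macrophages. The cells, in 384-well plates, had been exposed overnight to 10 μM final compound. The viability score is confluency as a fraction of resting cells, and a compound met the cutoff only with both masks above 70% of resting cells.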

[4] = agonist: CpG ODN 1826 0.5 ug/mL

Structure (SMILES)	NF-kB reporter [1, 4]	NF-kB reporter ([1]; agonist: LPS 0.1 ug/mL)	NF-kB reporter ([1]; agonist: MPLA […])	IRF reporter ([2]; agonist: 3'3'-cGAMP 10 ug/mL)	IRF reporter ([2]; agonist: LPS 0.1 ug/mL)	IRF reporter ([2]; agonist: MPLA […])	viability score [3]
CCCCC(=O)N(Cc1ccc(-c2ccccc2-c2nn[nH]n2)cc1)[C@H](C(=O)O)C(C)C	1.04 ± 0.16	1.03 ± 0.15	0.903 ± 0.05	0.589 ± 0.054	0.855 ± 0.14	0.704 ± 0.12	0.996 (active)
N#CCCC1(CCC#N)S(=O)(=O)CC(c2ccc(Cl)cc2)CS1(=O)=O	0.67 ± 0.04	0.909 ± 0.056	0.623 ± 0.05	0.915 ± 0.031	1.26 ± 0.087	1.04 ± 0.091	0.97 (active)
O=[N+]([O-])c1ccc(OCC(O)CN2CCN(c3ccccc3)CC2)cc1 (configuration not stated)	0.91 ± 0.072	1.02 ± 0.059	0.964 ± 0.086	0.982 ± 0.024	1.42 ± 0.19	1.15 ± 0.15	1.01 (active)
CCc1cnn2c(NCc3ccc[n+]([O-])c3)cc(N3CCCC[C@H]3CCO)nc12	0.338 ± 0.018	0.0505 ± 0.0045	0.114 ± 0.0049	0.0244 ± 0.0044	0.0353 ± 0.0054	0.0374 ± 0.0047	0.0417 (inactive)
COc1ccc(OC)c(S(=O)(=O)N2CCC(Oc3nc4c(C)cccc4s3)CC2)c1	0.687 ± 0.039	0.889 ± 0.092	1.02 ± 0.072	0.741 ± 0.042	1.15 ± 0.26	1.41 ± 0.57	0.908 (active)
COCCOC(=O)C1=C(C)NC(C)=C(C(=O)OC(C)C)C1c1cccc([N+](=O)[O-])c1 (configuration not stated)	0.837 ± 0.07	1.05 ± 0.064	0.88 ± 0.076	1.11 ± 0.037	1.31 ± 0.18	1.11 ± 0.13	0.979 (active)
CCOc1nccn2c(CNC(=O)c3cccnc3)nnc12	0.929 ± 0.098	1.05 ± 0.084	1.11 ± 0.15	1.03 ± 0.064	1.02 ± 0.19	1 ± 0.4	0.988 (active)
CCOC(=O)c1ccc(N2C(=O)CC(N3CCN(c4ccc([N+](=O)[O-])cc4)CC3)C2=O)cc1 (configuration not stated)	0.813 ± 0.072	1.08 ± 0.066	0.928 ± 0.071	1.06 ± 0.039	1.64 ± 0.13	1.47 ± 0.13	0.997 (active)
Cc1ccc(-n2ncc3c(Nc4cccc(C)c4)ncnc32)cc1	0.987 ± 0.2	1.14 ± 0.098	1.02 ± 0.1	0.938 ± 0.05	1.09 ± 0.23	1.19 ± 0.15	0.995 (active)
O=c1ccn([C@@H]2O[C@H](CO)[C@@H](O)[C@H]2O)c(=O)[nH]1	1.05 ± 0.087	0.912 ± 0.045	1.05 ± 0.059	1.09 ± 0.066	0.985 ± 0.032	0.919 ± 0.1	0.998 (active)
COc1ccc([C@H]2CNC(=O)C2)cc1OC1CCCC1	2.61 ± 0.4	2.21 ± 0.38	1.9 ± 0.14	0.902 ± 0.039	1.03 ± 0.22	1.41 ± 0.15	0.982 (active)
